target: KBTBD12; experiment: pooled miR-30 sensor sort-seq; sequence = guide strand; details: shRNA
Further: reference of the scale not given here.

Sequence	sensor-assay potency score (higher = more potent)
TTGTAGTGTCTTATTTACCCTA	-0.555
TTCTTCATCAGGAAGATCCATC	-0.961
TTCATCAGGAAGATCCATCTGA	0.942

target: KCNAB2; experiment: as above; details: shRNA

Sequence	sensor-assay potency score (higher = more potent)
ATGATCTCCATGGAGCTCCAGC	-1.53
TATCTTGTGGAACAGCTCCGGC	-1.17
TTCGATTATGTGCTTCCTGGAC	-0.692
AATACTATCAATCTCGTGGATA	-1.21
TTTCTCACGCTGGAACATGTGG	-0.804
TTGGTGGTGATGACGAGGCTGG	-0.706
TGACAGTTTCGGAAGGACCTGT	0.657
CAAAATACTATCAATCTCGTGG	-0.486
TAGACTTCTGCTGTATCGAAGA	-0.756
TTCTGCTGTATCGAAGAGGTTG	-0.594
TTCCTGTAGATCATCCCGGGGG	-0.0548
TTTCAGACCTTCGATTATGTGC	-0.469

target: KCNB1; experiment: as above; details: shRNA

Sequence	sensor-assay potency score (higher = more potent)
TACTTTGTCTTTCTTACCCATA	-1.04
TTAGTTTTCATGGAACTCTTGG	0.191
TTTCTCAACCACAATGTCCATC	-0.571
TACATGTCTTCCAACTGCTGAA	-0.486
TAGATCTCGTCGATGCCCCAGT	-0.693
TTTGAACTTGGTGTCGTCCTCA	0.816
TAGAAGTTGAGGATGGAGGTGA	0.819
TTCATCTGCTCTTTCTTCTGGT	0.512
TACTCGTTGTCGTCGAGGCTGT	-0.424
TTTTCTCCGATCTTGTCCCCGT	-0.234
TTGAACTTGGTGTCGTCCTCAT	0.219

target: KCNC1; experiment: as above; details: shRNA

Sequence	sensor-assay potency score (higher = more potent)
TTTTCTTTGGTAGTTTCTGCTT	-0.644
AATTTCTAAAATTTCTTCCTGG	0.198
ATGAACTCTACCTTGTTGGGGC	0.181
TTCTTGATGAACTCTACCTTGT	-0.835
TAGTAGTTCAGGATGTGCGCGA	0.436
TAAGGAGTAATACATCCCGAAA	-1.65
TTCAGTTTGGAATCTGCTCTGT	0.183
TACTTAGCAATGACAGGGCTTT	-0.252
TTTCTTTGGTAGTTTCTGCTTA	0.312
TTGATGAACTCTACCTTGTTGG	0.0525
TTGCGTGCCATTGCGAACGTTC	-0.65
TTCTTTGGTAGTTTCTGCTTAG	-0.569
